Screens deposited in PubChem BioAssay by National Center for Advancing Translational Sciences (NCATS).
An excerpt weighted towards active compounds, which were near 21% of everything screened.
D3 antag: qHTS of D3 Dopamine Receptor Antagonist: qHTS; D(3) dopamine receptor (Homo sapiens), P35462; D3R cells, DiscoveRx beta-arrestin luminescence, antagonist mode; active compounds read low; max response, negative = inhibition, %; 360,000 tested, 2.5% active; AID 652054, 2013; in the data active = max response below about -50%; inconclusive = no clear call, values can overlap the other calls; note: % is set by controls: 0 for no effect and ±100 for the full control effect
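Cells expressing the human receptor were seeded at 1500 cells/well, incubated overnight at 37 degrees C in 5% CO2, then exposed to library compounds with dopamine controls for 90 minutes at 37 degrees C before luminescent detection.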
IL-1B inflam inh: qHTS for Inhibitors of Inflammasome Signaling: IL-1-beta AlphaLISA Primary Screen | THP-1 LPS/ATP IL-1B secretion, AlphaLISA, 16 h; active compounds read low | activity change, % at 57.5 µM | 360,000 tested, 4.7% active | AID 743279, 2014; in the data active = activity change below about -50%; inconclusive = mostly about -30% to -49%; note: % is set by controls: 0 for no effect and ±100 for the full control effect
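Secreted IL-1B measured by AlphaLISA bead assay after 16 h compound exposure of THP-1 cells; compounds (final up to 57.5 uM) added 1 h before LPS (250 ng/mL) and ATP (1.25 mM) stimulation; lower signal means less secretion.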
D3 ag: qHTS of D3 Dopamine Receptor Agonist: qHTS. 410,000 tested, 0.58% active. AID 652048, 2013. max activation, %. D3R DiscoveRx beta-arrestin cells, luminescence, 90 min. D(3) dopamine receptor (Homo sapiens), P35462; in the data active = max activation above about 30%; note: 0% is about no effect
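Cells at 1500/well, incubated overnight, then treated with pinned compounds (dopamine as control) for 90 min at 37 degrees C. DiscoveRx reagent added for 30 - 60 minutes at room temperature; luminescence read.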
ClpP mod: qHTS Assay for Activators of ClpP; AID 651965, 2013; 340,000 tested, 1.9% active; ATP-dependent Clp protease proteolytic subunit (Bacillus subtilis (strain 168)), P80244; Potency, µM (titrated, usually from 57.5 µM), for inactives: at the highest dose activity change, negative = active; purified B. subtilis ClpP, FRET peptide cleavage, 20 min; active = well fitted falling curve with a large enough effect; inconclusive = small, poorly fitted or top-dose-only effect; inactive = no such curve, though single readings can be large or run the other way; note: potency is the fitted concentration of half-maximal effect; the source files actives as falling curves though it sought activators and does not explain the sign; nearly all actives have a fitted effect of over 65% in size
Target sequence (P80244 whole entry, looked up): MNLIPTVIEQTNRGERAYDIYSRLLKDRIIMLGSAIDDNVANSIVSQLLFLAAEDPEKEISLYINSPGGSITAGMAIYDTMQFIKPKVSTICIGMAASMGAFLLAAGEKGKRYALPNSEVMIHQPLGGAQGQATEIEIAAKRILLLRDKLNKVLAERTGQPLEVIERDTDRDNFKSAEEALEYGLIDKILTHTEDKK
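ClpP 10 microg/mL final, pH 8 Tris/KCl buffer with BSA, glycerol, Tween-20; compound pinned in; FRET-FV substrate; RT 20 min; Ex320/Em430; ΔFRET vs ADEP 5.8 microM, DMSO, no enzyme.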
DT40 TDP1 no CPT: qHTS for Inhibitors of human tyrosyl-DNA phosphodiesterase 1 (TDP1): qHTS in cells in absence of CPT. Potency, µM (highest dose often 46.2 µM), for the others: top-dose activity change, negative = growth inhibition, most hits filed as inhibitors. DT40 Tdp1-/- hTDP1 cells, no CPT, ATP luminescence, 48 h. 420,000 tested, 15% active; note: potency is the fitted concentration of half-maximal effect; % is set by controls: 0 for no effect and ±100 for the full control effect; nearly all actives have a fitted effect of over 55% in size
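Growth of hTDP1-complemented DT40 Tdp1-knockout cells is measured by ATP luminescence after at least 48 hr compound exposure at 37 °C, with DMSO substituting for the 20 nM CPT used in the parallel screen.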
TDP1 cell CPT: qHTS for Inhibitors of human tyrosyl-DNA phosphodiesterase 1 (TDP1): qHTS in cells in presence of CPT; chicken DT40 Tdp1-/-;hTDP1 cells + 20 nM CPT, ATP luminescence, 48 h; Potency, µM (titrated, usually from 46.2 µM), without a hit: at the top dose activity change, negative = growth inhibition, actives largely listed as inhibitors; 420,000 tested, 12% active; AID 686979, 2013; note: potency is the fitted concentration of half-maximal effect; % is set by controls: 0 for no effect and ±100 for the full control effect; nearly all actives have a fitted effect of over 55% in size
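Chicken DT40 Tdp1-/- cells stably complemented with human TDP1 were seeded at 400 cells/well in medium containing 20 nM camptothecin, exposed to pin-transferred compounds, and grown at 37 °C for at least 48 hr. Viability was read as ATP luminescence.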
Active calls of the source: *; ? = inconclusive; . = no result shown. Unless noted, calls come from the whole dose curve; as a rule, active = well fitted inhibition curve with a large enough effect; inconclusive = small, poorly fitted or top-dose-only effect; inactive = flat fitted curve, though single readings scatter.

SMILES	D3 antag	IL-1B inflam inh	D3 ag	ClpP mod	DT40 TDP1 no CPT	TDP1 cell CPT
O=C(CCC(=O)N1CCSc2ccccc21)NCc1ccc(Cl)cc1	1	-18	0	-1%	-20%	-24%
CCOC(=O)c1cc(-c2ccc(OC)cc2)n(CCC(=O)NC2CCC(C)CC2)c1C (configuration not stated)	.	.	-8	1%	23µM*	16µM*
O=C1NC[C@@H](CCCCN2CCN(Cc3ccccc3)C(=O)C2=O)N(CC2CCCCC2)C1=O	0	5	-6	-1%	-14%	-25%
CCOc1ccc(S(=O)(=O)N(CC(=O)Nc2ccc3c(c2)OCO3)c2ccccc2)cc1	.	.	3	2%	-6%	-9%
COc1ccc(-c2cc(C(=O)N3CCCC(C(F)(F)F)C3)c3ccccc3n2)cc1 (configuration not stated)	3	-5	5	3%	?	?
CC1CN(c2nc3ccccc3nc2SCC(=O)Nc2cccc(C(F)(F)F)c2)CC(C)O1 (configuration not stated)	8	4	5	?	26µM*	15µM*
CSc1ccccc1C(=O)Nc1ccccc1C(=O)NC(C)C	0	1	1	0%	?	23µM*
CCOC(=O)C1=C(C)C(c2ccc(OC)cc2)NC(=S)N1 (configuration not stated)	-16	4	0	0%	29µM*	21µM*
CCOc1ccc(NC(=O)CCSc2nc3c(c(CC)c2C#N)C(=O)CC(C)(C)C3)cc1	-5	-15	0	-2%	21µM*	?
O=C(CSc1nc2nc(-c3cccs3)cc(C(F)(F)F)c2c(=O)[nH]1)Nc1ccc(F)c(F)c1	3	0	8	.	4.1µM*	6.5µM*
CCN(CC)c1c([N+](=O)[O-])c(=O)n(CC)c2ccccc12	24	0	-1	0%	21µM*	?
COc1ccc(C)cc1NC(=O)c1sc2ncnc(N3CCN(c4ccccn4)CC3)c2c1C	4	-6	2	.	18µM*	16µM*
CCC(C(=O)OC)n1cnc2c(nnn2-c2ccc(C)cc2)c1=O (configuration not stated)	13	24	-10	-3%	?	-14%
CCCCNS(=O)(=O)c1ccc2nc(-c3cccnc3)cc(C(=O)NCCCOC(C)C)c2c1	.	.	5	-2%	?	-29%
CCC(C)(CCNC(=O)Cc1ccccc1)c1ccccc1OC (configuration not stated)	-4	?	-1	-1%	?	23µM*
CC(=O)c1ccc(S(=O)(=O)NCC(=O)NC(c2nc3ccccc3[nH]2)C(C)C)cc1 (configuration not stated)	5	1	-6	-12%	?	?
COc1ccc(NC(=O)[C@@H]2CC=C[C@@H]3CCN(C4CCCCC4)C(=O)[C@@H]32)cc1	-14	2	14	0%	?	?
COc1ccccc1/C=N/NC(=O)c1ccc2c(c1)OCO2	-16	2	-16	-1%	1%	-1%
CCOC(=O)Nc1ccc2c(c1)N(C(=O)N1CCN(C)CC1)c1ccccc1CC2	-25	-21	-2	-5%	?	-34%
Cc1ccc(CN(C(=O)COc2ccc([N+](=O)[O-])cc2)C2CCS(=O)(=O)C2)o1 (configuration not stated)	7	0	4	1%	11%	-4%
CCn1nc(C(=O)Nc2ccccc2N2CCCC2)c2ccccc2c1=O	68	-62*	22	.	?	?
CCCNC(=O)C1CC(=O)N(c2ccc(OCc3ccc(Cl)cc3)cc2)C1 (configuration not stated)	2	15	8	0%	8.2µM*	?
